Laboratory results from ChEMBL document CHEMBL4888484, “Replenishing the malaria drug discovery pipeline: Screening and hit evaluation of the MMV Hit Generation Library 1 (HGL1) against asexual blood stage Plasmodium falciparum ,using a nano luciferase reporter read-out” (2022).
The whole screen tested about 4,800 compounds, of which about 420 (8.8%) showed an effect of 50% or more. Only a selection was taken, and strong results are over-represented in it overall.

Tested on: Plasmodium falciparum
Assay: Confirmatory screen in NF54 nanoGlo assay, in single point, at 2uM, 72h
Type: functional, Erythrocyte
Details: timepoint 72 hour

SMILES	% Inhibition [%]
c1cc(CN2CCN(C3CCCCCC3)CC2)ccn1	-18
COc1ccc(OC)c(CN2C(=O)c3cc4c(OC)ccc(OC)c4n3C[C@]2(C(=O)NC2CCCCCC2)c2ccccc2)c1	18
Cc1ccc(S(=O)(=O)c2c(NS(=O)(=O)c3ccccc3)n(CCc3ccccc3)c3nc4ccccc4nc23)cc1	100
COc1cc(NC(=O)N[C@@H](C)C(=O)N2CCc3ccccc32)cc(OC)c1	4
Cc1c(C)c2ccc(NC(=O)c3cc4ccccc4o3)cc2[nH]c1=O	74
Cc1nnc2sc(Nc3ccccc3)nn12	-2
O=C1CCc2[nH]c(=O)n(C3CCCCC3)c(=O)c21	4
CNC(=O)c1cc(N2CCN(c3ncc(C(F)(F)F)cc3Cl)CC2)ccc1NC(=O)c1ccccc1Cl	7
N[C@H]1C[C@H](c2cc(NCCCc3cccnc3)nc(C3CC3)n2)C1	75
COc1ccc2[nH]c(-c3nnc(Cn4c(C)cc5ccccc54)s3)cc2c1	2
CN(CCNC(=O)CCc1cn(-c2ccccc2)nc1-c1ccc2c(c1)OCO2)C1CCCCC1	52
Cc1cnc(CNC(=O)Nc2nnc3ccccn23)s1	-13
CCOc1ccccc1NC(=O)Cc1c(C)nc2nc(-c3cccnc3)nn2c1C	0
CC(=O)c1cc(-c2cc(O)cc(CC[C@H]3CCCCN3)c2)ccc1O	78
Nc1ncnc(NCc2cccnc2OCC(F)F)c1Cl	7
N#Cc1c(-c2ccccc2)cc(-c2ccccc2)nc1S(=O)(=O)Cc1ccccc1	35
O=C1c2ccccc2[C@@H](Nc2ccc3c(c2)OCCO3)N1c1ccccn1	-17
CC(=O)N(c1ccccc1)[C@H]1C[C@@H](C)N(C(=O)C(F)(F)F)c2ccccc21	9
N#Cc1c(CN2CCOCC2)cc(=O)n2c1[nH]c1ccccc12	-4
O[C@H]1CNCC[C@@H]1Nc1cc(-c2ccccc2)nc2ccccc12	46
CC1(C)Oc2ccc(S(=O)(=O)NC3CCCCC3)cc2NC1=O	-8
Cc1nc(N)nc(C)c1C(=O)Nc1ccc(Nc2ncccn2)cc1	46

SMILES	% Inhibition [%]
CCOc1ccc(-c2cc(NC(=O)c3cc(-c4cccnc4)nc4ccccc34)on2)cc1OCC	94
Cc1cc(C(=O)N(CCN(C)C)c2ccccc2)c(C)s1	-1
Nc1noc2cc(C(F)(F)F)cnc12	4
COc1nc(N2[C@@H]3CC[C@H]2C[C@@H](OC)C3)ncc1F	62
CCOC(=O)c1c(C(F)(F)F)[nH]n2c(C(F)F)nnc12	-3
COc1cccc(NC(=O)N2CC(O)CC2C2CCCCC2)c1 (stereo not drawn)	-3
Cc1ccc(S(=O)(=O)N2CCN(S(C)(=O)=O)C2)cc1	0
O=C(O)COc1ccccc1[C@H]1CC(O)=Nc2cccc3c2c1cn3Cc1cccc(F)c1	1
O=C(NCC1CCOCC1)c1ccc2n[nH]c(=O)n2c1	-1
Cc1cccc2c(-c3cc(N)nc(N)n3)c[nH]c12	85
O=S(=O)(c1ccccc1Br)N1CC[C@H]1c1ccccc1	-6
CC(C)C(=O)Nc1ccc(-c2cc(-c3ccc(NC(=O)C(C)C)cc3)nc(-c3ccncc3)n2)cc1	56
COc1ccc(CN(Cc2ccncc2)CC2CCN(C3CCN(C)CC3)CC2)c(F)c1	85
CCOCCCNC(=O)c1ccc(-c2ccc3c(c2)CCN3C(C)=O)cc1	-2
CCc1ccc(CS(=O)(=O)NC(=O)c2cn3ccnc3s2)cc1	6
O=C(Nc1ccccc1)c1ccc(Nc2ncc(-c3cccc(F)c3)cn2)cc1	-3
CCCC(=O)Nc1ccc(N2CCN(CC(=O)N(CC)CC)CC2)cc1C(=O)O	-2
CN1CCC(Nc2ncnc3c2cnn3C)C1c1ccc(Cl)cc1 (stereo not drawn)	4
CC(C)(C)OC(=O)N1CCN(C[C@H]2CN(c3ccc(F)cc3)C(=O)O2)CC1	-11
CCc1ccc([C@H]2NCCc3[nH]cnc32)nc1	29
Cn1ccnc(N[C@@H](COc2ccccc2F)c2ccccc2)c1=O	-7
CCOc1cc(=O)c(C(=O)N2CCC(C(N)=O)CC2)nn1-c1ccc(F)cc1	-6

SMILES	% Inhibition [%]
COc1c(Br)cc(Br)cc1C(N)=O	-5
C=CCC(N)(CC=C)c1ccc(C)cc1	-6
CC(C)(C)c1ccnc(N[C@H]2CO[C@H]3[C@@H]2OC[C@@H]3NC(=O)NCc2ccccc2)n1	18
Nc1c(-c2ccccc2)nsc1C(=O)NCc1ccc(F)cc1	-2
Cc1nn(CCc2nnc(-c3ccc4c(c3)OCO4)o2)c(C)c1Cl	-3
CN(C)c1ccc(-c2nc([C@H]3CCOC3)cs2)cc1	6
Cn1c(-c2ccccc2)cn2cc(-c3ccc(F)cc3)nc12	1
CN(C)/C=C/c1cc(C#N)c(C#N)cc1Br	-4
CC[C@H]1Cn2c(C(=O)NCc3ccc4c(c3)OCO4)cc3c(Cl)ccc(c32)O1	-11
COc1cccc(-c2nc(C)c(C(=O)Nc3nc(C(C)C)n[nH]3)s2)c1	74
O=c1[nH]c(=O)n(S(=O)(=O)c2ccccc2)cc1F	92
Cc1nc2ccccc2cc1OCc1ccc(F)cc1	3
N#Cc1ccc(N[C@H]2CCCN(Cc3ccc(F)cc3F)C2=O)cn1	-10
CC(C)(C)NC(=O)N[C@H]1COc2c1ccc(Cl)c2Cl	-3
Cn1ccc(NC(=O)C(=O)c2ccc(-c3ccccc3)cc2)n1	1
O=C(N1CCCN(c2nc3ccccc3nc2-c2ccccc2)CC1)C(Cl)(Cl)Cl	46
CC(C)(C)C(=O)Nc1cc(Br)c(O)c(Br)c1	3
CC(C)c1cc(=O)n(Cc2ccccc2Cn2cnc(C(C)C)cc2=O)cn1	-3
COc1cccc(NC(=O)c2ccc3c(c2)N(C)[C@@H]2CCCCCN2C3=O)c1	5
CC(=O)Nc1cc(NC(=O)c2cccc[n+]2[O-])c(F)cc1F	-2
CCCn1cc(CNc2nnc(C(C)(C)C)o2)cn1	-5
COc1ccc(-c2cc3ncc(C(=O)c4cc(Cl)ccc4O)cn3n2)cc1	72

SMILES	% Inhibition [%]
C#CCN(C(=O)c1ccncc1CC)c1nccs1	-10
Cc1cccc(-n2c(-c3sc(Nc4ccccc4)nc3-c3ccccc3)nc3ccccc3c2=O)c1	6
CNC[C@H]1CCCN1C(=O)c1ccc(-c2noc(C(F)(F)F)n2)cc1	29
O=C(CNC(=O)[C@H]1CC[C@H](CNS(=O)(=O)c2ccccc2)CC1)N1CCN(c2ccccc2)CC1	4
CNC(=O)[C@@H](NC(=O)CNC(=O)c1ccc(Cl)cc1)C(C)(C)C	-11
CN(C)Cc1ccc(NC(=O)c2cc(F)cc3c(=O)c4cc(F)ccc4[nH]c23)cc1	79
Cc1ccc(-c2cc(C(=O)Nc3nnc(C(C)C)s3)no2)cc1F	39
CNC(=O)COc1c(Cl)ccc(Cl)c1Br	0
CCS(=O)(=O)N1CCN(c2nc(Cc3ccc(C)cc3)nc3c2c(C)nn3-c2ccccc2)CC1	-3
CC(=O)c1cccc(S(=O)(=O)N2CCN(C(=O)c3ccc4c(c3)CCC4)CC2)c1	2
O=C(Nc1cc(NC(=O)c2ccc(F)cc2)cc(Oc2cccnc2)c1)c1ccc(F)cc1	-1
Cc1cccc(C(=O)ON2C(=O)CCC2=O)c1	-11
Cc1ccc(C2=C[C@@H](c3ccc(Cl)cc3)n3nc(NC(=O)c4ccccc4)nc3N2)cc1	94
Cc1cc(F)ccc1CS(=O)(=O)N1CCC(CN2CCOCC2)CC1	-8
CCn1cc2c(n1)c(=O)n(Cc1ccc(C)cc1)c(=O)n2CC(=O)Nc1ccc(C)cc1C	-10
CC(C)CCn1nnnc1[C@]1(N(C)C)CCCN(C(=O)c2cccn2C)C1	88
CC(C)c1ccc2ncnc(N[C@H]3CCc4[nH]cnc4C3)c2c1	97
COCCCn1c(COc2ccc(OC)cc2)n[nH]c1=O	1
CCOC(=O)c1nc(-c2cccnc2)cs1	-12
CCCCCNC(=O)NCc1ncoc1C	-1
CC1CC(C)(C)CCC1NC(=O)NC1CCN(C)C1=O (stereo not drawn)	-4
O=C(CCc1ccccc1)N[C@@H](c1ccccc1)c1ccc2c3c(cccc13)CC2	-12

SMILES	% Inhibition [%]
O=S1(=O)CCN(C2CCN(Cc3c(F)cccc3F)CC2)CC1	4
Cc1cc(NCCc2nccn2C)ncn1	-15
Cc1cc(S(=O)(=O)NC(=O)CCC(C)C)c(C)o1	-7
COc1cccc(-c2cc3c(N4CC=C(c5ccccc5)CC4)nccn3n2)c1	-2
COc1ccccc1OCc1nn2c([C@H]3CCCN(S(C)(=O)=O)C3)nnc2s1	-3
CCN(CC)CCn1c2ccccc2n2cc(-c3ccc(Br)cc3)nc12	59
COc1ccc(-c2noc(Cn3c(=O)c4ccccc4n(CC(=O)Nc4cc(C)ccc4C)c3=O)n2)cc1	0
O=C(Nc1ccc(C(F)(F)F)cc1)N1CCN(CC(O)C2CCCO2)CC1 (stereo not drawn)	4
C[N+]12CCCCC1C(OC(=O)C1(c3ccccc3)CCCC1)CCC2 (stereo not drawn)	96
CC(C)c1ccc(-c2nn3c(C4CCN(S(C)(=O)=O)CC4)nnc3s2)cc1	-20
CC[C@@]1(C)CCCN(C(=O)Cc2c(C)noc2Cl)C1	84
C[C@@H](C1CC1)N(C1CC1)S(=O)(=O)c1ccc(F)cc1F	-2
Cc1sc2nc(-c3ccccn3)nc(NCC(=O)N3CCC(O)CC3)c2c1-c1ccccc1	23
Cc1cc(Br)ccc1N1CC[C@@H](C(=O)NC2CC2)C1=O	2
Cc1nnc2ccc(S(=O)(=O)N(Cc3ccccc3F)c3cc(F)cc(F)c3)cn12	-5
Cc1nc2sc(C(=O)Nc3ccc4ccccc4c3)c(N)c2c(C)c1C	2
CC(=O)c1cccc(NC(=O)Cc2c(C)nc3nc(C4CCCCC4)nn3c2C)c1	5
CC(C)n1nccc1N1C(=O)N[C@@H](CC(F)(F)F)C1=O	0
O=C(Nc1cccc(Oc2c(F)c(F)c(-c3c(F)c(F)c(Oc4cccc(NC(=O)c5ccccc5)c4)c(F)c3F)c(F)c2F)c1)c1ccccc1	5
NCc1cccc(C(=O)N2CCc3cc4ccc3[C@@H]2c2cccc(c2)OCCCNC(=O)c2cc(ccc2O)O4)c1	93
